# Target: T1, ETS1 (UniProt P14921)
# T1 sequence: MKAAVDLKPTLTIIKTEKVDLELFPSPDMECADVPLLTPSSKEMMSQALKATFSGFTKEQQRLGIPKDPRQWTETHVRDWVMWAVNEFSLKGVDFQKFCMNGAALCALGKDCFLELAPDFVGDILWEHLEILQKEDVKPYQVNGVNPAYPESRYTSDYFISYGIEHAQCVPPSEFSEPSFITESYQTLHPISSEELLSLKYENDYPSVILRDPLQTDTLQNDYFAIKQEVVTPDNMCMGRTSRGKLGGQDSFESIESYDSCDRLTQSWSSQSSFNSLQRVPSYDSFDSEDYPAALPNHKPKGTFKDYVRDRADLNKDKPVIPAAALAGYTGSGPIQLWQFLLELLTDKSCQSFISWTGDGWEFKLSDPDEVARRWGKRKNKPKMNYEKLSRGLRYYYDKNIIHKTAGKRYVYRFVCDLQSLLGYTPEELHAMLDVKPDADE
# Experiment: ETS1 binding intensity (PBM fluorescence), ETS1 alone (arbitrary fluorescence units); higher = stronger binding
# Details: ETS1 concentration 1 nM; RUNX1 concentration 0 nM
# 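For RUNX1 binding intensity (PBM fluorescence), RUNX1 alone in this document: Full-length recombinant human RUNX1 bound to double-stranded 36-bp genomic probes on a high-density microarray, scored as Alexa488 fluorescence per spot via anti-RUNX1 antibody, median of four replicate spots.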
row,Sequence,ETS1 binding intensity
1,CAGATCCGGCGTGGACGAAGCTCGGGAACCACAACA,353
2,GAGTACAGGAAATGCAAAGTAAAACCACAGTGAGAT,1460
3,CGGGGATGGGATTTCCGGTGGTTTTTCTTCACTTTC,4490
4,GTGAGCCTGTAAAGGAAATTGAGGTTATGTGGCTCA,981
5,CTTCTTTCCAGAGGATGTGGCTTCAGCGGGAGAGCT,1250
6,GAGACAGGAAATGTAGACTTGAGTCCTGTGGTAAAC,1910
7,GATGGGCGAGTCAGGAAACCACAGCTCTGAGGGTGG,607
8,CACTTCCTGCCCTCTTCCACTTTCAAAACCACATCA,869
9,AGCCACATCCTGGACAAAAGCTGTGGTCTAGTAACC,430
10,CCGCCGCGACACTTCCGGCGGCCACCACAGGGTATT,2700
11,ACTCGGGAATGTCCGGTCGTGGTAAGCAGGGTGGCA,516
12,GTTCTTCCACGTCCGCGTTACCCACAACGGCAGTGG,564
13,TACAGGAACTTCCTGCGCGGCTGCTGTGGTTGCGAG,794
14,GCTCGGAAATACCAATATTGGGCTGTGGTATTTGAA,412
15,GTTGTCTTCTTCCTGAGTAAACCGCAGTGCAGAGAA,456
16,GATTTGTCACAGGAAGTACCCACAGGCCAAGAAGTG,5230
17,GCCCAGGAAGTGGGTACAAAATGAGCCACAAGACCT,616
18,CCTCCCGACCGGAAGCCCCGCCACAGAGCGGGTTGT,6240
19,AGGCTGTGGCGGAAGTGGTCGCGTTACCGCTTGTTT,6340
20,TTTACAGGAAATTACAGGGGTTAAACCAAACCACAA,986

row,Sequence,ETS1 binding intensity
1,AAACCCTGAGTAATCGGAAGTGGTTAGGAGTGAGAG,2190
2,TCCTTTTCCGGTGGCGGCGCCGCGCGGTGAGGTTGT,754
3,GGGTGCAGACGGGAAGTTGCGGCTGCCAGCGAAGCT,1680
4,GTAAAAGAGGAAGTAACACCTCCTTGCGGTTGAGAC,1450
5,TTGGAAACAGACAGGAAGCCACAGGCAGTAAACATT,3300
6,GAGCAGTGGTGGGAAATGTGGGGTTGGGGGTAAAGG,493
7,AGGACCGGAAGTGCCCGAGGGCGGCCGCAGAACGGT,8870
8,GGACGCTTCCGGTGGAAGGGAGCTGTTGCGGGGCTT,1410
9,AACTAGGCTTTTCTTTCCTGTGGTCCTTAAGGAGGC,461
10,CCTGTTTCCTGCCATCTGCCCTTCCTTTGTGGTCAA,774
11,CAGGCACACATCCGGGAGCGGCCTGCGCCGCAAGGC,608
12,CCACCCTCCGTCCGGCCGCGACCGCGAGGAGGAAGA,948
13,GCACCACCGGAAGTAGGGCTCAACCACCGCTCATTT,10300
14,TTCTTCCGGCAACTGCTGCTGAGGCTGCGGTGGCGG,455
15,GCCACACAGGCAGGAAAGCCACAGCCCACGTCTCCG,471
16,CAGGGTGGAAACAGGAAGAGAAACCACACTTAACCT,1540
17,ATTTAGGAGGAAGTTTCCAGTACCACAACCTCACAG,430
18,TACTACTTACCAGCAGGATGTGGTCCCTGCCCACTG,3230
19,TCCCTAAGTCACATCCTGTGGGCAAAGGCCCTAGCA,880

# Target: RUNX1 (UniProt Q01196)
# Experiment: RUNX1 binding intensity (PBM fluorescence), RUNX1 alone (arbitrary fluorescence units); higher = stronger binding
# Details: RUNX1 concentration 2 nM; ETS1 concentration 0 nM
# Experimental: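 Cooperative gcPBM on 36-bp genomic probes with neighbouring ETS1 and RUNX1 sites. Recombinant human RUNX1 (2 nM) was incubated alone or with ETS1 (25 nM) and detected with anti-RUNX1 antibody plus Alexa488 secondary. Values are medians over 4 replicate spots; the RUNX1+ETS1 data were normalised to the RUNX1-only data. The probes sit in constant array flanks that are not printed.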
# RUNX1, sequence (Q01196 whole entry): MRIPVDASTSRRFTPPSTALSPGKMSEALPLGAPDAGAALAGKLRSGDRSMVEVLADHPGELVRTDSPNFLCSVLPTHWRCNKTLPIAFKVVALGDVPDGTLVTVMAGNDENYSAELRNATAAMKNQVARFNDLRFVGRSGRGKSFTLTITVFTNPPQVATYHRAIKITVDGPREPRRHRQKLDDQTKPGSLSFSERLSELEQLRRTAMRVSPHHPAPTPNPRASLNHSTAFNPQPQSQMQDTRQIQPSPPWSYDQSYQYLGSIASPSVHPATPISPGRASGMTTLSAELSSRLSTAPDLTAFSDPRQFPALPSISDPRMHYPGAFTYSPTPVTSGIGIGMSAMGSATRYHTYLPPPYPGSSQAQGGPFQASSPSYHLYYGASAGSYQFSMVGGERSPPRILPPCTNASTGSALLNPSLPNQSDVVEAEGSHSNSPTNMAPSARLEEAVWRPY
row,Sequence,RUNX1 binding intensity
1,CAGATCCGGCGTGGACGAAGCTCGGGAACCACAACA,798
2,GAGTACAGGAAATGCAAAGTAAAACCACAGTGAGAT,904
3,CGGGGATGGGATTTCCGGTGGTTTTTCTTCACTTTC,851
4,GTGAGCCTGTAAAGGAAATTGAGGTTATGTGGCTCA,694
5,CTTCTTTCCAGAGGATGTGGCTTCAGCGGGAGAGCT,817
6,GAGACAGGAAATGTAGACTTGAGTCCTGTGGTAAAC,739
7,GATGGGCGAGTCAGGAAACCACAGCTCTGAGGGTGG,950
8,CACTTCCTGCCCTCTTCCACTTTCAAAACCACATCA,4540
9,AGCCACATCCTGGACAAAAGCTGTGGTCTAGTAACC,911
10,CCGCCGCGACACTTCCGGCGGCCACCACAGGGTATT,727
11,ACTCGGGAATGTCCGGTCGTGGTAAGCAGGGTGGCA,803
12,GTTCTTCCACGTCCGCGTTACCCACAACGGCAGTGG,1020
13,TACAGGAACTTCCTGCGCGGCTGCTGTGGTTGCGAG,684
14,GCTCGGAAATACCAATATTGGGCTGTGGTATTTGAA,911
15,GTTGTCTTCTTCCTGAGTAAACCGCAGTGCAGAGAA,5250
16,GATTTGTCACAGGAAGTACCCACAGGCCAAGAAGTG,817
17,GCCCAGGAAGTGGGTACAAAATGAGCCACAAGACCT,768
18,CCTCCCGACCGGAAGCCCCGCCACAGAGCGGGTTGT,848
19,AGGCTGTGGCGGAAGTGGTCGCGTTACCGCTTGTTT,712
20,TTTACAGGAAATTACAGGGGTTAAACCAAACCACAA,941

row,Sequence,RUNX1 binding intensity
1,AAACCCTGAGTAATCGGAAGTGGTTAGGAGTGAGAG,816
2,TCCTTTTCCGGTGGCGGCGCCGCGCGGTGAGGTTGT,731
3,GGGTGCAGACGGGAAGTTGCGGCTGCCAGCGAAGCT,741
4,GTAAAAGAGGAAGTAACACCTCCTTGCGGTTGAGAC,1020
5,TTGGAAACAGACAGGAAGCCACAGGCAGTAAACATT,753
6,GAGCAGTGGTGGGAAATGTGGGGTTGGGGGTAAAGG,874
7,AGGACCGGAAGTGCCCGAGGGCGGCCGCAGAACGGT,719
8,GGACGCTTCCGGTGGAAGGGAGCTGTTGCGGGGCTT,716
9,AACTAGGCTTTTCTTTCCTGTGGTCCTTAAGGAGGC,929
10,CCTGTTTCCTGCCATCTGCCCTTCCTTTGTGGTCAA,3310
11,CAGGCACACATCCGGGAGCGGCCTGCGCCGCAAGGC,773
12,CCACCCTCCGTCCGGCCGCGACCGCGAGGAGGAAGA,841
13,GCACCACCGGAAGTAGGGCTCAACCACCGCTCATTT,1000
14,TTCTTCCGGCAACTGCTGCTGAGGCTGCGGTGGCGG,799
15,GCCACACAGGCAGGAAAGCCACAGCCCACGTCTCCG,867
16,CAGGGTGGAAACAGGAAGAGAAACCACACTTAACCT,845
17,ATTTAGGAGGAAGTTTCCAGTACCACAACCTCACAG,868
18,TACTACTTACCAGCAGGATGTGGTCCCTGCCCACTG,809
19,TCCCTAAGTCACATCCTGTGGGCAAAGGCCCTAGCA,769
